# According to the supplement of paper PMC8728848:
# About 410 targets per protein were measured; listed, in parts, are those with the strongest signals and a random draw of the rest.
# Assays:
# Experiment in all cases: glycan array binding signal (z-score within array); higher = stronger binding
# Conditions in all cases: glycan notation: IUPAC condensed, linker removed
# [1] = molecular target: Fuc(a1-2)Gal(b1-3)GlcNAc(b1-3)[Gal(b1-4)GlcNAc(b1-6)]Gal(b1-4)Glc
# In short: (§1)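 Glycan array data were curated from 3228 arrays in the Consortium for Functional Glycomics database and kept only where the protein sequence was available. Glycan names were converted to IUPAC-condensed notation, and columns mapping to the same glycan were averaged. The binding signal is a within-array Z-score, averaged across arrays of the same protein sequence at different concentrations or buffers and across linkers. Negative Z-scores can be read as non-binding.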
# Fuc(a1-2)Gal(b1-4)GlcNAc = molecular target: Fuc(a1-2)Gal(b1-4)GlcNAc
# In short: as §1
# [2] = molecular target: Fuc(a1-2)Gal(b1-4)GlcNAc(b1-3)[Fuc(a1-3)[Gal(b1-4)]GlcNAc(b1-6)]Gal(b1-4)Glc
# In short: as §1
# [3] = molecular target: Fuc(a1-2)Gal(b1-4)GlcNAc(b1-6)GalNAc
# In short: as §1
# [4] = molecular target: Fuc(a1-2)Gal6S(b1-3)GlcNAc
# In short: as §1
# [5] = molecular target: Fuc(a1-2)[Gal(a1-3)]Gal(b1-3)GlcNAc(b1-2)Man(a1-3)[Fuc(a1-2)[Gal(a1-3)]Gal(b1-3)GlcNAc(b1-2)Man(a1-6)]Man(b1-4)GlcNAc(b1-4)GlcNAc
# In short: as §1
# [6] = molecular target: Fuc(a1-2)[Gal(a1-3)]Gal(b1-3)GlcNAc(b1-6)GalNAc
# In short: as §1
# [7] = molecular target: Fuc(a1-2)[Gal(a1-4)]Gal(b1-4)GlcNAc
# In short: as §1
# [8] = molecular target: Fuc(a1-2)[GalNAc(a1-3)]Gal(b1-3)GlcNAc(b1-6)GalNAc
# In short: as §1
# [9] = molecular target: Fuc(a1-2)[GalNAc(a1-3)]Gal(b1-4)GlcNAc(b1-2)Man(a1-3)[Fuc(a1-2)[GalNAc(a1-3)]Gal(b1-4)GlcNAc(b1-2)Man(a1-6)]Man(b1-4)GlcNAc(b1-4)[Fuc(a1-6)]GlcNAc
# In short: as §1
# [10] = molecular target: Fuc(a1-2)[GalNAc(a1-3)]Gal(b1-4)GlcNAc(b1-6)GalNAc
# In short: as §1
# [11] = molecular target: Fuc(a1-2)[GalNAc(a1-4)]Gal(b1-4)GlcNAc
# In short: as §1
# [12] = molecular target: Fuc(a1-3)[Gal(b1-4)]GlcNAc(b1-2)Man(a1-3)[Fuc(a1-3)[Gal(b1-4)]GlcNAc(b1-2)Man(a1-6)]Man(b1-4)GlcNAc(b1-4)[Fuc(a1-6)]GlcNAc
# In short: as §1
# [13] = molecular target: Fuc(a1-3)[Gal(b1-4)]GlcNAc(b1-3)Gal(b1-4)[Fuc(a1-3)]GlcNAc(b1-3)Gal(b1-4)[Fuc(a1-3)]GlcNAc
# In short: as §1
# [14] = molecular target: Fuc(a1-3)[Gal3S(b1-4)]GlcNAc6S
# In short: as §1
# [15] = molecular target: Gal(b1-3)[Fuc(a1-4)]GlcNAc(b1-3)Gal(b1-3)[Fuc(a1-4)]GlcNAc
# In short: as §1
# [16] = molecular target: Gal(b1-3)[Fuc(a1-4)]GlcNAc(b1-6)GalNAc
# In short: as §1
# Gal(b1-4)Glc = molecular target: Gal(b1-4)Glc
# In short: as §1
# [17] = molecular target: Gal(b1-4)GlcNAc(b1-2)Man(a1-3)[Man(a1-6)]Man(b1-4)GlcNAc(b1-4)GlcNAc
# In short: as §1
# [18] = molecular target: GalNAc(b1-3)Gal(a1-4)Gal(b1-4)GlcNAc(b1-3)Gal(b1-4)Glc
# In short: as §1
# GalNAc(b1-3)GalNAc = molecular target: GalNAc(b1-3)GalNAc
# In short: as §1
# [19] = molecular target: GlcA3S(b1-3)Gal(b1-4)GlcNAc(b1-2)Man
# In short: as §1
# [20] = molecular target: GlcNAc(b1-3)Gal(b1-4)GlcNAc(b1-3)Gal(b1-4)GlcNAc(b1-3)Gal(b1-4)GlcNAc(b1-2)Man(a1-3)[GlcNAc(b1-3)Gal(b1-4)GlcNAc(b1-3)Gal(b1-4)GlcNAc(b1-3)Gal(b1-4)GlcNAc(b1-2)Man(a1-6)]Man(b1-4)GlcNAc(b1-4)GlcNAc
# In short: as §1
# [21] = molecular target: GlcNAc(b1-3)Gal(b1-4)GlcNAc(b1-3)Gal(b1-4)GlcNAc(b1-3)Gal(b1-4)GlcNAc(b1-3)Gal(b1-4)GlcNAc(b1-2)[GlcNAc(b1-3)Gal(b1-4)GlcNAc(b1-3)Gal(b1-4)GlcNAc(b1-3)Gal(b1-4)GlcNAc(b1-3)Gal(b1-4)GlcNAc(b1-6)]Man(a1-6)[GlcNAc(b1-3)Gal(b1-4)GlcNAc(b1-3)Gal(b1-4)GlcNAc(b1-3)Gal(b1-4)GlcNAc(b1-3)Gal(b1-4)GlcNAc(b1-2)Man(a1-3)]Man(b1-4)GlcNAc(b1-4)[Fuc(a1-6)]GlcNAc
# In short: as §1
# [22] = molecular target: Neu5Ac(a2-3)Gal(b1-3)GlcNAc(b1-2)Man(a1-3)[GlcNAc(b1-4)][Neu5Ac(a2-3)Gal(b1-3)GlcNAc(b1-2)Man(a1-6)]Man(b1-4)GlcNAc(b1-4)GlcNAc
# In short: as §1
# [23] = molecular target: Neu5Ac(a2-3)Gal(b1-3)GlcNAc(b1-2)[Neu5Ac(a2-3)Gal(b1-3)GlcNAc(b1-4)]Man(a1-6)[Neu5Ac(a2-3)Gal(b1-3)GlcNAc(b1-2)Man(a1-3)]Man(b1-4)GlcNAc(b1-4)GlcNAc
# In short: as §1
# [24] = molecular target: Neu5Ac(a2-3)Gal(b1-3)[Fuc(a1-4)]GlcNAc
# In short: as §1
# [25] = molecular target: Neu5Ac(a2-3)Gal(b1-3)]Neu5Ac(a2-3)Gal(b1-4)]GlcNAc
# In short: as §1
# [26] = molecular target: Neu5Ac(a2-3)Gal(b1-4)GlcNAc
# In short: as §1
# [27] = molecular target: Neu5Ac(a2-3)Gal(b1-4)GlcNAc(b1-2)Man(a1-3)[Neu5Ac(a2-3)Gal(b1-4)GlcNAc(b1-2)Man(a1-6)]Man(b1-4)GlcNAc(b1-4)[Fuc(a1-6)]GlcNAc
# In short: as §1
# [28] = molecular target: Neu5Ac(a2-3)Gal(b1-4)GlcNAc(b1-3)Gal(b1-4)GlcNAc(b1-3)Gal(b1-4)GlcNAc
# In short: as §1
# [29] = molecular target: Neu5Ac(a2-3)Gal(b1-4)GlcNAc(b1-3)Gal(b1-4)GlcNAc(b1-3)GalNAc
# In short: as §1
# [30] = molecular target: Neu5Ac(a2-3)Gal(b1-4)GlcNAc6S
# In short: as §1
# [31] = molecular target: Neu5Ac(a2-3)Gal(b1-4)[Fuc(a1-3)]GlcNAc6S
# In short: as §1
# [32] = molecular target: Neu5Ac(a2-3)Gal6S(b1-4)GlcNAc
# In short: as §1
# [33] = molecular target: Neu5Ac(a2-3)Gal6S(b1-4)[Fuc(a1-3)]GlcNAc
# In short: as §1
# Neu5Ac(a2-6)Gal(b1-4)Glc = molecular target: Neu5Ac(a2-6)Gal(b1-4)Glc
# In short: as §1
# [34] = molecular target: Neu5Ac(a2-6)Gal(b1-4)GlcNAc(b1-3)[Neu5Ac(a2-6)Gal(b1-4)GlcNAc(b1-6)]GalNAc
# In short: as §1
# Neu5Ac(a2-8)Neu5Ac = molecular target: Neu5Ac(a2-8)Neu5Ac
# In short: as §1
# [35] = molecular target: Neu5Ac(a2-8)Neu5Ac(a2-3)Gal(b1-3)GalNAc(b1-4)[Neu5Ac(a2-3)]Gal(b1-4)Glc
# In short: as §1
# [36] = molecular target: Neu5Gc(a2-3)Gal(b1-3)[Fuc(a1-4)]GlcNAc
# In short: as §1
# [37] = molecular target: Neu5Gc(a2-3)Gal(b1-4)GlcNAc(b1-3)Gal(b1-4)GlcNAc(b1-2)Man(a1-3)[Neu5Gc(a2-3)Gal(b1-4)GlcNAc(b1-3)Gal(b1-4)GlcNAc(b1-2)Man(a1-6)]Man(b1-4)GlcNAc(b1-4)GlcNAc
# In short: as §1
# Neu5Gc(a2-6)GalNAc = molecular target: Neu5Gc(a2-6)GalNAc
# In short: as §1
# [38] = molecular target: Neu5Gc(a2-8)Neu5Ac(a2-3)Gal(b1-4)GlcNAc
# In short: as §1
binder,measurement,setting,value
diCBM40 CPF071 (Clostridium perfringens) (protein) MAHHHHHHVGTGSNDDDDKSPDPMLSSLGEYKDINLESSNASNITYDLEKYKNLDEGTIVVRFNSKDSKIQSLLGISNSKTKNGYFNFYVTNSRVGFELRNQKNEGNTQNGTENLVHMYKDVALNDGDNTVALKIEKNKGYKLFLNGKMIKEVKDTNTKFLNNIENLDSAFIGKTNRYGQSNEYNFKGNIGFMNIYNEPLGDDYLLSKTGETKALNGSELGSGSGLSSLGEYKDINLESSNASNITYDLEKYKNLDEGTIVVRFNSKDSKIQSLLGISNSKTKNGYFNFYVTNSRVGFELRNQKNEGNTQNGTENLVHMYKDVALNDGDNTVALKIEKNKGYKLFLNGKMIKEVKDTNTKFLNNIENLDSAFIGKTNRYGQSNEYNFKGNIGFMNIYNEPLGDDYLLSKTGETK,glycan array binding signal (z-score),[1],-0.277
same,glycan array binding signal (z-score),Fuc(a1-2)Gal(b1-4)GlcNAc,-0.304
same,glycan array binding signal (z-score),[2],-0.238
same,glycan array binding signal (z-score),[3],-0.304
same,glycan array binding signal (z-score),[4],-0.33
same,glycan array binding signal (z-score),[5],-0.342
same,glycan array binding signal (z-score),[6],-0.307
same,glycan array binding signal (z-score),[7],-0.342
same,glycan array binding signal (z-score),[8],-0.287
same,glycan array binding signal (z-score),[9],-0.324
same,glycan array binding signal (z-score),[10],-0.321
same,glycan array binding signal (z-score),[11],-0.255
same,glycan array binding signal (z-score),[12],-0.084
same,glycan array binding signal (z-score),[13],-0.183
same,glycan array binding signal (z-score),[14],-0.332
same,glycan array binding signal (z-score),[15],-0.31
same,glycan array binding signal (z-score),[16],-0.151
same,glycan array binding signal (z-score),Gal(b1-4)Glc,-0.329
same,glycan array binding signal (z-score),[17],-0.257
same,glycan array binding signal (z-score),[18],-0.306
same,glycan array binding signal (z-score),GalNAc(b1-3)GalNAc,-0.314
same,glycan array binding signal (z-score),[19],-0.33
same,glycan array binding signal (z-score),[20],0.045
same,glycan array binding signal (z-score),[21],-0.23
same,glycan array binding signal (z-score),[22],-0.21
same,glycan array binding signal (z-score),[23],5.89
same,glycan array binding signal (z-score),[24],4.37
same,glycan array binding signal (z-score),[25],8.45
same,glycan array binding signal (z-score),[26],4.46
same,glycan array binding signal (z-score),[27],5.75
same,glycan array binding signal (z-score),[28],5.87
same,glycan array binding signal (z-score),[29],-0.157
same,glycan array binding signal (z-score),[30],7.8
same,glycan array binding signal (z-score),[31],5.95
same,glycan array binding signal (z-score),[32],7.24
same,glycan array binding signal (z-score),[33],4.71
same,glycan array binding signal (z-score),Neu5Ac(a2-6)Gal(b1-4)Glc,0.183
same,glycan array binding signal (z-score),[34],-0.197
same,glycan array binding signal (z-score),Neu5Ac(a2-8)Neu5Ac,-0.046
same,glycan array binding signal (z-score),[35],-0.2
same,glycan array binding signal (z-score),[36],0.647
same,glycan array binding signal (z-score),[37],6.28
same,glycan array binding signal (z-score),Neu5Gc(a2-6)GalNAc,-0.044
same,glycan array binding signal (z-score),[38],-0.252
